Hits are enriched below; roughly 3% of the tested compounds scored in any of these assays.
HEK293 cAMP ctrl: qHTS Assay for Agonists of the Thyroid Stimulating Hormone Receptor: Activators of Intracellular cAMP Concentrations in Parental HEK 293 | parental HEK293 CNG cAMP sensor, membrane potential fluorescence | Potency, µM (highest dose often 57.1 µM), for the others: at the top dose activation, usual class: activators | 73,000 compounds, 2.5% hits | AID 938, 2007; also: % of control where 0% means no effect; nearly all actives have a fitted effect of over 55% in size
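Counterscreen for endogenous-receptor signalling: CNG-channel HEK 293 cells report cAMP rise by membrane depolarization. After 60 min dye equilibration with 100 uM RO 20-1724, compounds incubated 30 min before bottom-read fluorescence at 590 nm.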
ALOX15B inhib: qHTS Assay for Inhibitors of 15-hLO-2 (15-human lipoxygenase 2). Polyunsaturated fatty acid lipoxygenase ALOX15B (Homo sapiens), O15296. purified 15hLO-2, xylenol orange hydroperoxide absorbance. Potency, µM (series often up to 57.1 µM), for the others: at the top dose activity change, negative = inhibition, hits mostly inhibitors. 110,000 compounds, 0.56% hits. AID 881, 2007; also: % is scaled to controls: 0 for no effect and ±100 for the full control effect; nearly all actives have a fitted effect of over 60% in size
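Screening format was qHTS against 50 nM purified 15hLO-2 in Hepes pH 7.5 with detergent. Activity follows hydroperoxide formation from 45 uM arachidonic acid, measured as 573:405 nm absorbance ratio of the ferric-xylenol orange complex.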
Casp1 inh: qHTS Assay for Allosteric/Competitive Inhibitors of Caspase-1; AID 900, 2007; Caspase-1 enzyme, Ac-WEHD-AFC fluorogenic rate; 75,000 compounds, 0.03% hits; Potency, µM (series often up to 57.5 µM), for inactives: at the top dose activity change, negative = inhibition, hits mostly inhibitors;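 also: plate controls were vehicle for no effect and no substrate for full effect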
Caspase-7 inhib: qHTS Assay for Allosteric/Competitive Inhibitors of Caspase-7. P55210. recombinant caspase-7, Ac-DEVD-AFC fluorescence rate. Potency, µM (highest dose often 57.5 µM), for inactives: at the highest dose activity change, negative = inhibition, most hits filed as inhibitors. 75,000 compounds, 0.02% hits. AID 889, 2007; active = well fitted inhibition curve with a large enough effect in the main read-out, with a control signal flat, not every such curve was filed as active; inconclusive = small, poorly fitted or top-dose-only effect, or a change in a side signal; also: % of control where 0% means no effect
ALOX15 inhib: qHTS Assay for Inhibitors of 15-hLO (15-human lipoxygenase). AID 887, 2007. Polyunsaturated fatty acid lipoxygenase ALOX15 (Homo sapiens), P16050. 74,000 compounds, 1.4% hits. Potency, µM (series often up to 57.1 µM), inactives show top-dose activity change, negative = inhibition, most hits filed as inhibitors. purified 15hLO-1, xylenol orange hydroperoxide absorbance; also: % is scaled to controls: 0 for no effect and ±100 for the full control effect; nearly all actives have a fitted effect of over 55% in size
Target sequence (P16050 whole entry, looked up): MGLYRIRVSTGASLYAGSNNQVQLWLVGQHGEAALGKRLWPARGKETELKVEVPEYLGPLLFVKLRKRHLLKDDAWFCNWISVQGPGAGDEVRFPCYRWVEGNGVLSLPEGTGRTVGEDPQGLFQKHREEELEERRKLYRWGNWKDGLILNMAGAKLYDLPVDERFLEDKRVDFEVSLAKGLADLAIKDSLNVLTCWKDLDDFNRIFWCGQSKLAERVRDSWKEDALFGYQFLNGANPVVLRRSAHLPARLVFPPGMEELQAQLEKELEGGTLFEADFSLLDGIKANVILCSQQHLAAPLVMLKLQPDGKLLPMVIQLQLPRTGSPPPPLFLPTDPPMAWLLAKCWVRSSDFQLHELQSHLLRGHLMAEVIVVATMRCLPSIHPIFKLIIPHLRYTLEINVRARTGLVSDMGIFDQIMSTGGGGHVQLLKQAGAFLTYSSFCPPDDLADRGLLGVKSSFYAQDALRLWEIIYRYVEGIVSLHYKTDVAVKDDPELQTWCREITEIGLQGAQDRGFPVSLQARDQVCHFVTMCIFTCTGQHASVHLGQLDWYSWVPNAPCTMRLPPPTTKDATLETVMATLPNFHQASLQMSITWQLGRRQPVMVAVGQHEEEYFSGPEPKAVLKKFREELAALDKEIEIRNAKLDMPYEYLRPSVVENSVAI
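Compounds were preincubated 15 min at room temperature with 40 nM purified human enzyme (25 mM Hepes pH 7.5, 0.01% Triton X-100); 50 uM arachidonic acid reacted 6 min. Fe-xylenol orange detection, 30 min, absorbance ratio 573/405 nm.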
TSHR agonist: qHTS Assay for Agonists of the Thyroid Stimulating Hormone Receptor | Potency, µM (top dose mostly 57.1 µM), without a hit: at the top dose activation, most hits filed as activators | 73,000 compounds, 0.48% hits | Thyrotropin receptor (Homo sapiens), P16473 | HEK293-CNG-TSHR cells (CNG channel as cAMP sensor), membrane potential dye, cAMP | AID 926, 2007; active = well fitted activation curve with a large enough effect in the main read-out, with a control signal flat, not every such curve was filed as active; inconclusive = small, poorly fitted or top-dose-only effect, or a change in a side signal; inactive = no such curve, though single readings can be large or run the other way; % of control where 0% means no effect;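 also: the control signal comes from parental cells without the receptor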
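HEK 293 cells stably expressing TSHR and a cAMP-gated CNG channel; parental CNG-only cells as counterscreen. Cells preloaded 60 min with membrane potential dye plus 100 uM RO 20-1724, then compound 30 min; fluorescence read at 590 nm.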
Active calls of the source: *; ? = inconclusive; nt = not tested or not shown; ! = repeats disagree; [ ] = another dose, or the depositor's remark. Unless noted, calls follow the shape of the dose curve; as a rule, active = well fitted curve in the direction sought with a large enough effect; inconclusive = small, poorly fitted or top-dose-only effect, or another doubt; inactive = no such curve, though single readings can be large; an effect the other way counts as inactive or inconclusive. Potency is read from the fitted curve at half-maximal effect.

SMILES	HEK293 cAMP ctrl	ALOX15B inhib	Casp1 inh	Caspase-7 inhib	ALOX15 inhib	TSHR agonist
Fc1ccc(Nc2ncnc3ccc(-c4ccoc4)cc23)cc1	13µM*	29%	-3%	-4%	-10%	?
CC[C@H](NC(=O)c1c(C)c(-c2ccccc2)nc2ccccc12)c1ccccc1	16µM*	33%	3%	-2%	-16%[25.6 µM]	?
COC(=O)N1CCC2(CC1)CCN(c1ccccn1)CC2	?	-3%	-1%	-1%	4%	?
CCOC(=O)C1=C(C)OC(N)=C(C#N)C1c1ccc(C)o1 (stereo not drawn)	nt	-7%	nt	nt	nt	nt
COc1ncc2ncc(=O)n(C3CC3)c2n1	-2%	-5%	-6%	-13%	-6%	5%
Clc1ccc(OCCCc2nc(-c3ccncc3)no2)c(Cl)c1	nt	23%	nt	nt	nt	nt
O=C(O)Cn1c(=O)oc2cc(S(=O)(=O)N3CCOCC3)ccc21	4%	nt	-2%	1%	-4%	2%
Cc1ccc2c(Cl)cc(Cl)c(OCc3c(C)noc3C)c2n1	16µM*	-2%	1%	7%	4%	?
CCOC(=O)CCc1c(C)c2ccc(OC(C)C(=O)OCC)c(C)c2oc1=O (stereo not drawn)	20µM*	7%	-2%	-5%	-3%	?
CCN(CC)CCn1c(-c2ccccc2)nc2c(NCc3ccccc3)nc(C)nc21	?	13%	-3%	0%	-2%	?
COc1cc(/C=C(\C#N)C(=O)c2ccc(O)c(O)c2)cc(I)c1O	?	-22%	-1%	1%	1µM*	?
CC(C)CN1CCC2(CC1)CCN(C(=O)c1cnccn1)CC2	5%	-4%	0%	-1%	9%	26%
O=C(Oc1ccccc1)N1CCC2(CC1)CCN(c1ccncc1)CC2	7.9µM*	5%	-1%	0%	8%	?
COc1ccc(-c2nc3cnc(N4CCNCC4)nc3n(-c3ccccc3)c2=O)cc1	16%	13%	nt	?	1%	0%
O=C(c1ccc(N2CN(C(=O)c3ccco3)c3nc4ccccc4nc32)cc1)N1CCOCC1	-3%	-11%	-5%	-3%	-5%	1.3µM*
O=C(c1ccco1)N1CCN(S(=O)(=O)c2ccc(Oc3ccccc3)cc2)CC1	20µM*	-2%	-1%	-2%	-8%	?
COc1cc(/C=N/NC(=O)c2cc(-c3ccccc3)n[nH]2)cc(OC)c1OC	7%	nt	-1%	-1%	-7%	-3%
O=C(COC(=O)c1cccc(S(=O)(=O)N2CCN(c3ccccc3)CC2)c1)NCc1ccco1	4%	-1%	-5%	-15%	25µM*	-2%
Cc1cc(-c2nnc(-c3ccccc3)c(-c3ccccc3)n2)c(C)o1	9%	?	-3%	-6%	25µM*	0%[11.4 µM]
N#Cc1nc(-c2ccco2)oc1N1CCN(c2cccc(Cl)c2)CC1	20µM*	-3%	-2%	-2%	2%	?
O=C(Nc1ccccc1)N1CC=C(c2ccccc2)CC1	?	-8%	-1%	-4%	25µM*	?
COc1ccc2c(c1)[n+]([O-])c(/C(C)=N/NC(N)=S)c(C)[n+]2[O-]	-3%[11.4 µM]	-3%[11.4 µM]	0%[11.5 µM]	-3%[11.5 µM]	-7%[11.4 µM]	2%[11.4 µM]
O=c1c(-c2ccc(F)cc2)nc2cnc(N3CCNCC3)nc2n1C1CC1	?	17%	nt	?	-11%	?
N=c1c(C(=O)NCc2ccco2)cc2c(=O)n3ccccc3nc2n1CCc1ccccc1	-78%	-19%	nt	?	13µM*	?
CN1Cc2c(N)cccc2[C@H](c2ccccc2)C1	-1%[25.6 µM]	14%[25.6 µM]	-3%[25.7 µM]	-2%[25.7 µM]	0%[25.6 µM]	-8%[25.6 µM]
SMILES	HEK293 cAMP ctrl	ALOX15B inhib	Casp1 inh	Caspase-7 inhib	ALOX15 inhib	TSHR agonist
CCOC(=O)c1ccc(NC(=O)CSc2nc3c(c(=O)n2C)SC(C)C3)cc1 (stereo not drawn)	20µM*	0%	-2%	-2%	4%	?
COc1cccc(-c2nccc(NCc3ccc(OC)cc3OC)n2)c1	?	41%	-7%	-7%	-6%	?
COc1ccc2[nH]cc(CCNc3ncncc3-c3ccccc3C(F)(F)F)c2c1	?	52%	-9%	-17%	5%	?
CCN(CCCNC(=O)CCc1nc(-c2ccc(OC)cc2)no1)c1cccc(C)c1	18%	-1%	0%	-3%	-5%	13µM*
Cc1nc2ccccc2c2oc(C(=O)N3CCc4ccccc4C3)cc12	?	-2%	-4%	-9%	20µM*	?
O=c1c(-c2ccc(Cl)cc2)nc2cnc(N3CCNCC3)nc2n1-c1ccccc1	-13%	32%	nt	?	5%	1%
Cc1cc(C)cc(C(=O)N(C)[C@H](Cc2ccc(-c3ccccc3)cc2)C(=O)N[C@@H](Cc2c[nH]c3ccccc23)C(=O)O)c1	12%	?	-13%	32µM*	-6%[25.6 µM]	23%
O=C(NC(NC(=S)Nc1ccccc1)C(Cl)(Cl)Cl)c1cccc(Cl)c1 (stereo not drawn)	nt	25µM*	nt	nt	nt	nt
COc1ccc(O)c(-c2c(-c3ccc(Cl)cc3)n[nH]c2C)c1	-22%	-15%	-1%	-4%	25µM*	-24%
N#Cc1nc(-c2ccc(F)cc2)oc1NCc1cccc2c1OCO2	?	nt	-4%	-3%	13µM*	?
CCOC(=O)C1=C(C)NC(C)=C(C(=O)OCC)C1c1ccc(OC)cc1	4%	8%	-10%	-7%	-1%	23%
COc1ccc(Cn2c(-c3ccco3)nc3oc4cc(OC)ccc4c(=O)c3c2=O)cc1	-2%	-2%	0%	-9%	-1%	3.2µM*
CC(=O)NCCNc1ccnc(-c2ccccc2C(F)(F)F)n1	2%	-8%	-1%	-2%	-20%	1%
C[C@@H](C(=O)NCc1ccccc1)[C@@H]1C[C@@]1(C)[C@@H](NC(=O)OCc1ccccc1)c1ccccc1	12%	2%	-1%	-2%	nt	6%
Cc1ccc(/C=c2\sc3nc(-c4cccs4)nn3c2=O)o1	-19%	-21%	2%	2%	13µM*	11%
CC(C)Cn1c(SCC(=O)NC(=O)NC2CCCC2)nc2ccccc21	32µM*	-8%	-1%	-4%	-13%	?
CC(C)(C)NCC(O)c1cc(O)cc(O)c1 (stereo not drawn)	nt	5%	nt	?	-10%	nt
COC(=O)[C@@]1(Cc2ccc(OC)cc2)[C@H]2c3cc(C(=O)N(C)C)n(Cc4ccc(OC)c(OC)c4)c3C[C@H]2CN1C(=O)c1ccccc1	16µM*	-6%	0%	-6%	nt	?
CCOC(=O)OCC1OC(c2ccc(C(C)=O)cc2)C=CC1OC(=O)OCC (stereo not drawn)	-3%[11.4 µM]	nt	-5%[11.5 µM]	0%[11.5 µM]	8%[11.4 µM]	-8%[11.4 µM]
